± gives the standard deviation.
Key:
Experiment in all cases: peptide microarray binding signal (635 nm), min-max normalized on array (fraction of array maximum); higher = stronger binding
[1] = biological target: T1, HaloTag-ATRX ADD domain (163-292)
T1 chain: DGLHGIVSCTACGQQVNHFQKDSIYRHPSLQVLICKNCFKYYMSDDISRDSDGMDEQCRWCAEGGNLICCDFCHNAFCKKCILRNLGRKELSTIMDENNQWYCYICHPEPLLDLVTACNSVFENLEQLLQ
How it was run: (§1)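 For each library, binding signal was taken as the triplicate-spot mean intensity and then min-max scaled. Spots of histone 13-mer peptide–cellulose conjugates on nitrocellulose, printed in triplicate with a Cy3 tracer, were probed for 1 h at 4°C with either biotin-labelled HaloTag reader fusions (10 nM to 1 μM) and streptavidin-Alexa Fluor 647 or rabbit histone antibodies (1:10,000 to 1:2,000) and anti-rabbit Alexa 647. Readout at 635 nm came from an Axon GenePix 4000B.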

[2] = biological target: HaloTag-ING2 PHD (mouse Ing2 200-280)
How it was run: as §1

[3] = biological target: anti-H3K4me3 antibody ab8580
How it was run: as §1

[4] = biological target: anti-H3K9me3 antibody ab8898
How it was run: as §1

[5] = peptide region: H3 5-17, peptide modifications: H3T11ph H3K14me3, binder concentration: 1:2,000 dilution
[6] = peptide region: H3 5-17, peptide modifications: H3T11ph H3K14me3, binder concentration: 1:10,000 dilution
[7] = peptide region: H3 5-17, peptide modifications: H3S10ph, binder concentration: 1:2,000 dilution
[8] = peptide region: H3 5-17, peptide modifications: H3S10ph, binder concentration: 1:10,000 dilution
[9] = peptide region: H3 5-17, peptide modifications: H3T11ph H3K14me2, binder concentration: 1:2,000 dilution
[10] = peptide region: H3 5-17, peptide modifications: H3T11ph H3K14me2, binder concentration: 1:10,000 dilution
[11] = peptide region: H3 5-17, peptide modifications: H3T11ph, binder concentration: 1:2,000 dilution
[12] = peptide region: H3 5-17, peptide modifications: H3T11ph, binder concentration: 1:10,000 dilution
[13] = peptide region: H3 5-17, peptide modifications: H3R8me2s, binder concentration: 1:2,000 dilution
[14] = peptide region: H3 5-17, peptide modifications: H3R8me2s, binder concentration: 1:10,000 dilution
[15] = peptide region: H3 5-17, peptide modifications: H3T11ph H3K14me1, binder concentration: 1:2,000 dilution
[16] = peptide region: H3 5-17, peptide modifications: H3T11ph H3K14me1, binder concentration: 1:10,000 dilution
[17] = peptide region: H3 11-23, peptide modifications: H3K14ac H3K18ac, binder concentration: 1:2,000 dilution
[18] = peptide region: H3 11-23, peptide modifications: H3K14ac H3K18ac, binder concentration: 1:10,000 dilution
[19] = peptide region: H3 5-17, peptide modifications: H3R8me2s H3K9ac, binder concentration: 1:2,000 dilution
[20] = peptide region: H3 5-17, peptide modifications: H3R8me2s H3K9ac, binder concentration: 1:10,000 dilution
[21] = peptide region: H3 5-17, peptide modifications: H3S10ph H3K14ac, binder concentration: 1:2,000 dilution
[22] = peptide region: H3 5-17, peptide modifications: H3S10ph H3K14ac, binder concentration: 1:10,000 dilution
[23] = peptide region: H3 5-17, peptide modifications: H3S10ph H3T11ph, binder concentration: 1:2,000 dilution
[24] = peptide region: H3 5-17, peptide modifications: H3S10ph H3T11ph, binder concentration: 1:10,000 dilution

QTARKSTGGKAPR [H3 5-17 Q T A R K S Tph G G Kme3 A P R]
peptide microarray binding signal ([1]; peptide region: H3 5-17, peptide modifications: H3T11ph H3K14me3, binder concentration: 50 nM): 0.00257 ± 7.4e-05
peptide microarray binding signal ([1]; peptide region: H3 5-17, peptide modifications: H3T11ph H3K14me3, binder concentration: 500 nM): 0.00829 ± 0.00052
peptide microarray binding signal ([2]; peptide region: H3 5-17, peptide modifications: H3T11ph H3K14me3, binder concentration: 10 nM): 0.00418 ± 0.00034
peptide microarray binding signal ([2]; peptide region: H3 5-17, peptide modifications: H3T11ph H3K14me3, binder concentration: 100 nM): 0.00857 ± 0.0014
peptide microarray binding signal [3, 5]: 0.00848 ± 0.002
peptide microarray binding signal [3, 6]: 0.00582 ± 0.0016
peptide microarray binding signal [4, 5]: 0.0639 ± 0.0075
peptide microarray binding signal [4, 6]: 0.0181 ± 0.0023

QTARKSTGGKAPR [H3 5-17 Q T A R K Sph T G G K A P R]
peptide microarray binding signal ([1]; peptide region: H3 5-17, peptide modifications: H3S10ph, binder concentration: 50 nM): 0.00589 ± 6.1e-05
peptide microarray binding signal ([1]; peptide region: H3 5-17, peptide modifications: H3S10ph, binder concentration: 500 nM): 0.0117 ± 0.0012
peptide microarray binding signal ([2]; peptide region: H3 5-17, peptide modifications: H3S10ph, binder concentration: 10 nM): 0.00955 ± 0.00078
peptide microarray binding signal ([2]; peptide region: H3 5-17, peptide modifications: H3S10ph, binder concentration: 100 nM): 0.0203 ± 0.002
peptide microarray binding signal [3, 7]: 0.00142 ± 0.0001
peptide microarray binding signal [3, 8]: 0.0024 ± 0.00015
peptide microarray binding signal [4, 7]: 0.000785 ± 1.3e-05
peptide microarray binding signal [4, 8]: 0.0011 ± 1.1e-05

QTARKSTGGKAPR [H3 5-17 Q T A R K S Tph G G Kme2 A P R]
peptide microarray binding signal ([1]; peptide region: H3 5-17, peptide modifications: H3T11ph H3K14me2, binder concentration: 50 nM): 0.00216 ± 8e-05
peptide microarray binding signal ([1]; peptide region: H3 5-17, peptide modifications: H3T11ph H3K14me2, binder concentration: 500 nM): 0.00505 ± 0.00083
peptide microarray binding signal ([2]; peptide region: H3 5-17, peptide modifications: H3T11ph H3K14me2, binder concentration: 10 nM): 0.00239 ± 0.00024
peptide microarray binding signal ([2]; peptide region: H3 5-17, peptide modifications: H3T11ph H3K14me2, binder concentration: 100 nM): 0.00213 ± 0.00021
peptide microarray binding signal [3, 9]: 0.00496 ± 0.0019
peptide microarray binding signal [3, 10]: 0.00605 ± 0.0024
peptide microarray binding signal [4, 9]: 0.00177 ± 0.00016
peptide microarray binding signal [4, 10]: 0.00248 ± 0.00058

QTARKSTGGKAPR [H3 5-17 Q T A R K S Tph G G K A P R]
peptide microarray binding signal ([1]; peptide region: H3 5-17, peptide modifications: H3T11ph, binder concentration: 50 nM): 0.0138 ± 0.005
peptide microarray binding signal ([1]; peptide region: H3 5-17, peptide modifications: H3T11ph, binder concentration: 500 nM): 0.014 ± 0.0037
peptide microarray binding signal ([2]; peptide region: H3 5-17, peptide modifications: H3T11ph, binder concentration: 10 nM): 0.0156 ± 0.0015
peptide microarray binding signal ([2]; peptide region: H3 5-17, peptide modifications: H3T11ph, binder concentration: 100 nM): 0.0409 ± 0.0057
peptide microarray binding signal [3, 11]: 0.0044 ± 0.0008
peptide microarray binding signal [3, 12]: 0.00553 ± 0.00047
peptide microarray binding signal [4, 11]: 0.00195 ± 7.3e-05
peptide microarray binding signal [4, 12]: 0.00254 ± 0.00012

QTARKSTGGKAPR [H3 5-17 Q T A Rme2s K S T G G K A P R]
peptide microarray binding signal ([1]; peptide region: H3 5-17, peptide modifications: H3R8me2s, binder concentration: 50 nM): 0.00245 ± 0.00023
peptide microarray binding signal ([1]; peptide region: H3 5-17, peptide modifications: H3R8me2s, binder concentration: 500 nM): 0.00352 ± 0.00033
peptide microarray binding signal ([2]; peptide region: H3 5-17, peptide modifications: H3R8me2s, binder concentration: 10 nM): 0.00412 ± 0.00015
peptide microarray binding signal ([2]; peptide region: H3 5-17, peptide modifications: H3R8me2s, binder concentration: 100 nM): 0.00184 ± 6.7e-05
peptide microarray binding signal [3, 13]: 0.0129 ± 0.0069
peptide microarray binding signal [3, 14]: 0.0128 ± 0.0042
peptide microarray binding signal [4, 13]: 0.00237 ± 0.00021
peptide microarray binding signal [4, 14]: 0.00415 ± 0.00028

QTARKSTGGKAPR [H3 5-17 Q T A R K S Tph G G Kme A P R]
peptide microarray binding signal ([1]; peptide region: H3 5-17, peptide modifications: H3T11ph H3K14me1, binder concentration: 50 nM): 0.00301 ± 0.00011
peptide microarray binding signal ([1]; peptide region: H3 5-17, peptide modifications: H3T11ph H3K14me1, binder concentration: 500 nM): 0.00562 ± 0.00013
peptide microarray binding signal ([2]; peptide region: H3 5-17, peptide modifications: H3T11ph H3K14me1, binder concentration: 10 nM): 0.00466 ± 0.00013
peptide microarray binding signal ([2]; peptide region: H3 5-17, peptide modifications: H3T11ph H3K14me1, binder concentration: 100 nM): 0.00496 ± 0.00066
peptide microarray binding signal [3, 15]: 0.00106 ± 2.3e-05
peptide microarray binding signal [3, 16]: 0.0012 ± 3.2e-05
peptide microarray binding signal [4, 15]: 0.00112 ± 2.3e-05
peptide microarray binding signal [4, 16]: 0.000807

TGGKAPRKQLATK [H3 11-23 T G G Kac A P R Kac Q L A T K]
peptide microarray binding signal ([1]; peptide region: H3 11-23, peptide modifications: H3K14ac H3K18ac, binder concentration: 50 nM): 0.00511 ± 0.00036
peptide microarray binding signal ([1]; peptide region: H3 11-23, peptide modifications: H3K14ac H3K18ac, binder concentration: 500 nM): 0.013 ± 0.00068
peptide microarray binding signal ([2]; peptide region: H3 11-23, peptide modifications: H3K14ac H3K18ac, binder concentration: 10 nM): 0.00913 ± 0.0004
peptide microarray binding signal ([2]; peptide region: H3 11-23, peptide modifications: H3K14ac H3K18ac, binder concentration: 100 nM): 0.0128 ± 0.00072
peptide microarray binding signal [3, 17]: 0.00445 ± 0.00038
peptide microarray binding signal [3, 18]: 0.00896 ± 0.0029
peptide microarray binding signal [4, 17]: 0.00139 ± 6.5e-05
peptide microarray binding signal [4, 18]: 0.00115 ± 2e-05

QTARKSTGGKAPR [H3 5-17 Q T A Rme2s Kac S T G G K A P R]
peptide microarray binding signal ([1]; peptide region: H3 5-17, peptide modifications: H3R8me2s H3K9ac, binder concentration: 50 nM): 0.0102 ± 0.00014
peptide microarray binding signal ([1]; peptide region: H3 5-17, peptide modifications: H3R8me2s H3K9ac, binder concentration: 500 nM): 0.0189 ± 0.00053
peptide microarray binding signal ([2]; peptide region: H3 5-17, peptide modifications: H3R8me2s H3K9ac, binder concentration: 10 nM): 0.0344 ± 0.0018
peptide microarray binding signal ([2]; peptide region: H3 5-17, peptide modifications: H3R8me2s H3K9ac, binder concentration: 100 nM): 0.064 ± 0.0047
peptide microarray binding signal [3, 19]: 0.0111 ± 0.0022
peptide microarray binding signal [3, 20]: 0.0146 ± 0.00068
peptide microarray binding signal [4, 19]: 0.011 ± 0.00081
peptide microarray binding signal [4, 20]: 0.00899 ± 0.0016

QTARKSTGGKAPR [H3 5-17 Q T A R K Sph T G G Kac A P R]
peptide microarray binding signal ([1]; peptide region: H3 5-17, peptide modifications: H3S10ph H3K14ac, binder concentration: 50 nM): 0.0047 ± 0.00015
peptide microarray binding signal ([1]; peptide region: H3 5-17, peptide modifications: H3S10ph H3K14ac, binder concentration: 500 nM): 0.0165 ± 0.0018
peptide microarray binding signal ([2]; peptide region: H3 5-17, peptide modifications: H3S10ph H3K14ac, binder concentration: 10 nM): 0.0122 ± 0.0017
peptide microarray binding signal ([2]; peptide region: H3 5-17, peptide modifications: H3S10ph H3K14ac, binder concentration: 100 nM): 0.0326 ± 0.0032
peptide microarray binding signal [3, 21]: 0.00136 ± 0.00015
peptide microarray binding signal [3, 22]: 0.0012 ± 3.2e-05
peptide microarray binding signal [4, 21]: 0.00435 ± 0.00042
peptide microarray binding signal [4, 22]: 0.00213 ± 7.1e-05

QTARKSTGGKAPR [H3 5-17 Q T A R K Sph Tph G G K A P R]
peptide microarray binding signal ([1]; peptide region: H3 5-17, peptide modifications: H3S10ph H3T11ph, binder concentration: 50 nM): 0.00295 ± 9.8e-05
peptide microarray binding signal ([1]; peptide region: H3 5-17, peptide modifications: H3S10ph H3T11ph, binder concentration: 500 nM): 0.00695 ± 0.00038
peptide microarray binding signal ([2]; peptide region: H3 5-17, peptide modifications: H3S10ph H3T11ph, binder concentration: 10 nM): 0.00346 ± 9.7e-05
peptide microarray binding signal ([2]; peptide region: H3 5-17, peptide modifications: H3S10ph H3T11ph, binder concentration: 100 nM): 0.016 ± 0.0014
peptide microarray binding signal [3, 23]: 0.000302 ± 3.1e-06
peptide microarray binding signal [3, 24]: 0.000285 ± 3.1e-06
peptide microarray binding signal [4, 23]: 0.00107 ± 0.00014
peptide microarray binding signal [4, 24]: 0.000461 ± 8.7e-06
